Screen size: about 52,000 compounds; about 4,300 (8.3%) were called active. No stated cut-off is given here; in the data, active means survival mostly below about 52% (no sharp cut-off); inactive means mostly above about 56%. This excerpt belongs to a sample that is enriched for actives.
These molecules were tested on DeltatarO mutant (assay: S. aureus survival, RN4220 and DeltatarO strains – OD600, teichoic acid synthesis inhibitors, primary screen (AID 463173)). Conditions: S. aureus RN4220 wild type/DeltatarO growth, OD600, 18 h, hits give low values, screened at 18.75 µg/mL (by protocol).
In the case of `COc1ccc(NC(=O)CSc2nnc(NC(=O)Nc3ccccc3)s2)cc1OC`, the survival is reported as 86% (inactive). `CC(C)Oc1ccc(CNC(=O)c2cccc(NC(=O)N3CCSc4ncccc43)c2)cc1` was tested, and the survival was 88% (inactive). With `CN1CCc2c(sc(NC(=O)CSc3ccccc3)c2-c2nc3ccccc3s2)C1` the survival was 73% (inactive). With `CCOC(=O)c1c(C)c(C(=O)NCCc2ccc(OC)cc2)c(C)n1C` the survival was 99% (inactive). `O=C(Nc1ccc(O)cc1)c1cccc(S(=O)(=O)N2CCOCC2)c1` was tested, and the survival was 77% (inactive). With `CC(C)c1ccccc1NC(=O)CSc1nnc(COc2ccccc2Cl)o1` the survival was 99% (inactive). For `COC(=O)CSc1nc2sc3c(c2c(=O)n1-c1ccccc1C)CC(C)(C)OC3`, the survival was 73% (inactive). With `Cc1cccc(Cn2cccc2CNS(=O)(=O)c2ccccc2F)c1` the survival was -2% (active). In the case of `O=C1CCCc2c1cc(C(=O)N1CCOCC1)c(=O)n2-c1ccccc1`, the survival is reported as 69% (inactive). `Clc1ccccc1Cn1c(-c2cccs2)nc2ccccc21` was tested, and the survival was 11% (active). In the case of `CCn1cc(/C=C(\NC(=O)c2ccc(OC)cc2)C(=O)NCCCn2ccnc2)c2ccccc21`, the survival is reported as 108% (inactive). For `COc1ccc(NC(=O)Nc2nnc(C)s2)cc1`, the survival was 91% (inactive). With `Cc1c(NC(=O)Cc2ccc(Cl)cc2)cccc1-c1nc2cccnc2s1` the survival was 114% (inactive). `CCCC(=O)Nc1nnc(CCC)s1` was tested, and the survival was 80% (inactive). In the case of `Cc1ccc2nc(CSc3nnc(NC(=O)COc4ccccc4F)s3)cc(=O)n2c1`, the survival is reported as 70% (inactive). With `Cn1c(=O)oc2cc(S(=O)(=O)CCC(=O)NCCc3ccccc3)ccc21` the survival was 96% (inactive). For `COc1ccc(C)cc1NC(c1nnc(-c2ccccc2)o1)c1ccc(F)cc1Cl` (configuration not stated), the survival was -3% (active). With `CCOc1ccc(NC(=O)c2ccc(-c3ccccc3)s2)cc1` the survival was 86% (inactive). For `COCc1cc(C)nc2c1C(=O)NC(c1ccc(NC(C)=O)cc1)N2Cc1ccccc1` (configuration not stated), the survival was 74% (inactive). In the case of `COc1ccc(NC(=O)c2cc3c(-c4ccccc4F)nn(C)c3s2)c(OC)c1`, the survival is reported as 44% (active). In the case of `CCn1c(=O)c2cc(C(=O)NCCCN(C)Cc3ccccc3)sc2c2ccccc21`, the survival is reported as 106% (inactive). In the case of `Cc1ccc(Cl)cc1NC(=O)CN1C(=O)COc2ccc(S(=O)(=O)N3CCOCC3)cc21`, the survival is reported as 101% (inactive). In the case of `Cc1ccc(-c2c(C(=O)NCCc3ccc(Cl)cc3)oc(=O)c3ccccc23)cc1`, the survival is reported as 51% (inactive). For `Cc1ccc(SCCNC(=O)CN(c2cccc(C)c2C)S(C)(=O)=O)cc1`, the survival was 57% (inactive). `Cc1nn2c(=O)cc(COc3ccc(/C=C(\C#N)C(=O)Nc4ccccc4)cc3Cl)nc2s1` was tested, and the survival was 49% (active). With `CCOc1cc(-c2ccc(OC(=O)c3ccc(Cl)cc3)c(OC)c2)cc(=O)c2c(C)oc(C)c12` the survival was 80% (inactive). `CCc1nc2ccccc2n1CCO` was tested, and the survival was 77% (inactive). For `CCOC(=O)CN(Cc1ccccc1)C(C(=O)NC1CCCCC1)c1ccc(C)cc1` (configuration not stated), the survival was -3% (active). With `CCOC(=O)c1cnc2ccc(C(=O)OC)cc2c1Nc1ccc(OCc2ccccc2Cl)cc1` the survival was 151% (inactive). In the case of `O=C(Nc1ccc(F)cc1F)C1CCN(C(=O)c2cnn(-c3ccccc3)c2-n2cccc2)CC1`, the survival is reported as 106% (inactive). With `O=C(Nc1nnc(S(=O)(=O)N2CCCc3ccccc32)s1)c1ccc(Cl)cc1` the survival was 15% (active). In the case of `CCOC(=O)C1CCN(C(=O)c2ccc3c(c2)N=C(CC)c2cc(C)ccc2S3)CC1`, the survival is reported as 36% (active). In the case of `O=C(COc1ccccc1-c1nc(-c2ccccc2)no1)Nc1ccccc1[N+](=O)[O-]`, the survival is reported as 31% (active). `COc1ccc(-c2cc(-c3ccccc3)nc3c2COc2ccc(F)cc2-3)cc1` was tested, and the survival was 73% (inactive). In the case of `Cn1c(C(=O)NCc2ccc(F)cc2)cc2cc(S(=O)(=O)N3CCCCC3)ccc21`, the survival is reported as 126% (inactive). With `CCc1c(C)nc2cc(-c3ccccc3)[nH]n2c1=O` the survival was 73% (inactive). `CN(c1ccc(F)cc1)S(=O)(=O)N1CCCC(C(=O)NCc2ccccc2Cl)C1` (configuration not stated) was tested, and the survival was 81% (inactive). For `COC(=O)c1ccccc1NC(=O)Cn1cc(S(=O)(=O)Cc2ccccc2F)c2ccccc21`, the survival was 94% (inactive). In the case of `Cc1cccc(-c2noc(CNC(=O)c3ccccc3Br)n2)c1`, the survival is reported as 72% (inactive). `COc1cc(NC(=O)CSc2nc3ncccc3o2)cc(OC)c1` was tested, and the survival was 64% (inactive). In the case of `COc1cccc(C(=O)N(Cc2ccc(C)o2)C2CCS(=O)(=O)C2)c1` (configuration not stated), the survival is reported as 96% (inactive). `COc1ccccc1NC(=O)C1=C(C)Nc2nnnn2C1c1cc(Br)c(O)c(OC)c1` (configuration not stated) was tested, and the survival was 55% (active). `Cc1ccc(C)c(NC(=O)Cn2c(=O)n(CCC(=O)NCc3ccc4c(c3)OCO4)c(=O)c3ccccc32)c1` was tested, and the survival was 104% (inactive). `CCN1CCN(CCCNC(=O)c2ccc3c(c2)sc2nc(-c4ccc(OC)cc4)cn23)CC1` was tested, and the survival was 72% (inactive). `Cc1ccc2oc(-c3cc(NC(=O)c4cccs4)cc(C)c3O)nc2c1` was tested, and the survival was 138% (inactive). For `CCOC(=O)c1ccc(CN(Cc2ccc(F)cc2)S(=O)(=O)c2ccc(F)c(C(=O)Nc3ccc(Cl)cc3F)c2)cc1`, the survival was 79% (inactive). In the case of `COc1ccc(-c2nc3ccccc3s2)cc1NC(=O)COc1ccc(C)cc1`, the survival is reported as 129% (inactive). With `COc1cccc(C(=O)Nc2ccc3oc(-c4cccc5c(Br)cccc45)nc3c2)c1` the survival was 59% (inactive). With `COc1cccc(CNC(=O)Nc2ccc3c(c2)N(C)C(=O)c2ccccc2S3)c1` the survival was 42% (active). In the case of `CN(C)c1ccc(-n2c(CCC(=O)O)ccc2-c2ccccc2)cc1`, the survival is reported as 60% (inactive). `Cc1nc2nc(NCc3cccc(Br)c3)[nH]n2c(=O)c1Cc1ccccc1` was tested, and the survival was 54% (inactive). `CC1=C(C#N)C(=O)NC(C)(C)C1` was tested, and the survival was 76% (inactive). In the case of `Cc1ccc(NC(=O)CCS(=O)(=O)c2ccc3nc(C)sc3c2)cc1`, the survival is reported as 34% (active). `CCCCNc1nc2c(-c3cccc(C)c3)nnn2c2ccccc12` was tested, and the survival was 98% (inactive). In the case of `CCc1ccc(NC(=O)CC2C(=O)N(c3cccc(C)c3)C(=O)N2Cc2ccc(F)cc2)cc1` (configuration not stated), the survival is reported as 89% (inactive). With `CCOC(=O)C(=O)NCC(c1cccnc1)N1CCN(c2ccccc2)CC1` (configuration not stated) the survival was 65% (active). In the case of `O=C(O)CCCn1c(=O)oc2ccccc21`, the survival is reported as 96% (inactive). With `COc1ccc(N2CCN(C(=O)CCn3nc(C)c(S(=O)(=O)N4CCCC4)c3C)CC2)cc1` the survival was 73% (inactive). `O=C(CSc1cn(CC(=O)N2CCCC2)c2ccccc12)Nc1cc(C(F)(F)F)ccc1Cl` was tested, and the survival was 52% (inactive). In the case of `Cc1cccc(-c2noc(CNC(=O)c3ccc(C)cc3C)n2)c1`, the survival is reported as 37% (active). For `O=S(=O)(Nc1ccc(-c2ccc(N3CCCCC3)nn2)cc1)c1ccc(OC(F)(F)F)cc1`, the survival was 82% (inactive). In the case of `COc1ccc(N2CCN(C(=O)CNC3CC3)CC2)cc1`, the survival is reported as 74% (inactive). In the case of `Clc1ccc(-c2nnn3c2nc(N2CCCCC2)c2ccccc23)cc1`, the survival is reported as 25% (active). With `CCOc1ccccc1NC(=O)C(=O)NCCc1sc(-c2cccc(F)c2)nc1C` the survival was 90% (inactive). `CCOc1ccc(-c2nnc(SCC(=O)NCc3ccccc3)nc2-c2ccc(OCC)c(OC)c2)cc1OC` was tested, and the survival was 80% (inactive). With `Cc1ccc(NC(=O)c2oc3ccc(S(=O)(=O)N(C)C4CCCCC4)cc3c2C)c(C)c1` the survival was 73% (inactive). `COc1ccc(C(=O)N(Cc2ccco2)Cc2ccco2)cc1` was tested, and the survival was 58% (inactive). `O=C(Nc1ccc(F)cc1C(F)(F)F)C1CCN(c2ncccn2)CC1` was tested, and the survival was 76% (inactive). With `Cc1nc(-c2cccnc2)sc1CCNS(=O)(=O)c1ccc(F)cc1` the survival was 75% (inactive). `O=C(NCCc1nc2ccccc2n1Cc1ccc(Cl)cc1Cl)c1ccco1` was tested, and the survival was 49% (active). With `CC1CCN(C(=O)c2cnn(-c3cccc(Cl)c3)c2C2CCN(C(=O)OC(C)(C)C)CC2)CC1` the survival was 78% (inactive). `O=C1OC(C(=O)Nc2cccc(Br)c2)Cc2ccccc21` (configuration not stated) was tested, and the survival was 54% (inactive). In the case of `CCc1cccc(-n2nnc(-c3nsc(NC(=O)c4ccc(C)cc4)n3)c2C)c1`, the survival is reported as 54% (inactive). `O=C(NCc1ccc(F)cc1)c1c(O)nc2ccccn2c1=O` was tested, and the survival was 44% (active). With `COc1ccccc1C(=O)Nc1cccc(OCc2cc(=O)n3c4c(sc3n2)CCCC4)c1` the survival was 39% (active). With `COc1cccc(NC(=O)c2cc3c(=O)n(Cc4cccnc4)ccc3nc2C)c1` the survival was 101% (inactive). For `COc1ccc(Cl)cc1NC(=O)CN1c2ccccc2S(=O)(=O)c2ccccc21`, the survival was 75% (inactive). `O=C(NCc1cccc(Br)c1)C1CCN(C(=O)c2sccc2-n2cccc2)CC1` was tested, and the survival was 66% (inactive). With `COc1cccc(Cc2nc3ccccc3nc2SCC(=O)N2CCCCC2C)c1` (configuration not stated) the survival was 79% (inactive). In the case of `Cc1ccc(NC(=O)c2ccc(=O)n(CC(=O)Nc3cccc(C)c3)n2)cc1`, the survival is reported as 72% (inactive). In the case of `CCOC(=O)c1cccc(NC(=O)Cn2nc3c(cc2=O)CCCC3)c1`, the survival is reported as 37% (active). With `COC(=O)c1ccc(C2Nc3c(C)cccc3-c3cc(C)nn32)cc1` (configuration not stated) the survival was 74% (inactive). With `N#Cc1ccccc1NC(=O)C(=O)NCC(c1ccc2c(c1)OCO2)N1CCOCC1` (configuration not stated) the survival was 71% (inactive). In the case of `COc1ccc(OCC(=O)Nc2ccc(-c3nc4cc(C)cc(C)c4o3)cc2)cc1`, the survival is reported as 75% (inactive). For `O=c1c2ccccc2nc(-c2ccc(Cl)cc2)n1CCCOc1ccccc1F`, the survival was 57% (inactive). In the case of `Cn1c(NCc2ccccc2F)nc2ccccc21`, the survival is reported as 93% (inactive). `CCN(CC)CCCNC(=O)C1CCN(S(C)(=O)=O)CC1` was tested, and the survival was 85% (inactive). In the case of `Cc1nn(-c2ccccc2)c(-n2cccc2)c1C(=O)NCc1ccccc1Cl`, the survival is reported as 2% (active). With `O=C(Nc1nnc(S(=O)(=O)N2CCCc3ccccc32)s1)c1cccc(F)c1` the survival was 7% (active). In the case of `COc1ccc(Cn2c(=O)c3oc4ccccc4c3n(Cc3ccccc3)c2=O)cc1`, the survival is reported as 82% (inactive). With `O=C(NCCc1ccccc1)c1cc(-c2ccccc2)nc2n[nH]c(-c3ccccc3)c12` the survival was 55% (inactive). With `CC(=O)N1CCCc2cc(S(=O)(=O)NCc3ccccc3Cl)ccc21` the survival was 112% (inactive). In the case of `CCN(CC)S(=O)(=O)c1ccc2nc(NC(=O)c3ccc(Br)o3)sc2c1`, the survival is reported as 87% (inactive). For `CCN(Cc1ccccc1)Cc1c(O)ccc2oc(C)c(C(=O)Nc3ccc(C)cc3C)c12`, the survival was 33% (active). With `O=S(=O)(Nc1ccc2nc(-c3cccc(Cl)c3)oc2c1)c1ccccc1` the survival was 52% (inactive). With `COc1ccc(Nc2nc3ccc(Cl)cc3n3nnnc23)cc1OC` the survival was 102% (inactive). `CCc1cccc(C)c1Nc1c(-c2cccc(O)c2)nc2nc(C)cc(C)n12` was tested, and the survival was 66% (inactive).

Source: PubChem BioAssay AID463173 (ICCB-Longwood Screening Facility, Harvard Medical School, 2010)
